Experimental findings from PubChem BioAssay (Tox21) are described below.

Each structure is given as a SMILES string. “And” between values parts separate entries of the source, which are not always exact repeats. Equal entries are not always repeated. Inconclusive results are not listed. The source holds several records for some structures; these can differ, active in one and inactive in another. The source made the active and inactive calls. Unless noted, the call rests on the fitted dose curve; in most records, active means well fitted curve in the direction sought with a large enough effect in the repeat runs; inconclusive means weak or mixed curves; inactive means no such curve, though single readings can be large; an effect the other way counts as inactive or inconclusive.

A short description of assay [1]: qHTS assay to identify small molecule antagonists of the estrogen related receptor (ERR) signaling pathway from Tox21 library - cell viability counter screen (AID 1224834). Further: nearly all actives have a fitted effect of over 30% in size. Further: potency means the concentration at half of the fitted maximal effect. In short, it runs like this:
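Cytotoxicity of test substances is gauged in the same ERR cells used for the antagonist screen, after 17.5 h of compound treatment at 37 C, by CellTiter-Fluor fluorescence measured after 30 min.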
(qHTS replaces the single test concentration by a dilution series.)

The target in assay [2] is Luciferin 4-monooxygenase (Photinus pyralis) (UniProt P08659). As to the kind of experiment: qHTS assay to identify small molecule inhibitors of firefly luciferase (AID 1224835). Further: nearly all actives have a fitted effect of over 25% in size. In short, it runs like this: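 Inhibition of purified Photinus luciferase is measured by luminescence. Substrate levels (D-luciferin, ATP) sit at their KM values. Each compound is tested in a concentration series.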
Chain of Luciferin 4-monooxygenase (Photinus pyralis) (P08659 whole entry, looked up): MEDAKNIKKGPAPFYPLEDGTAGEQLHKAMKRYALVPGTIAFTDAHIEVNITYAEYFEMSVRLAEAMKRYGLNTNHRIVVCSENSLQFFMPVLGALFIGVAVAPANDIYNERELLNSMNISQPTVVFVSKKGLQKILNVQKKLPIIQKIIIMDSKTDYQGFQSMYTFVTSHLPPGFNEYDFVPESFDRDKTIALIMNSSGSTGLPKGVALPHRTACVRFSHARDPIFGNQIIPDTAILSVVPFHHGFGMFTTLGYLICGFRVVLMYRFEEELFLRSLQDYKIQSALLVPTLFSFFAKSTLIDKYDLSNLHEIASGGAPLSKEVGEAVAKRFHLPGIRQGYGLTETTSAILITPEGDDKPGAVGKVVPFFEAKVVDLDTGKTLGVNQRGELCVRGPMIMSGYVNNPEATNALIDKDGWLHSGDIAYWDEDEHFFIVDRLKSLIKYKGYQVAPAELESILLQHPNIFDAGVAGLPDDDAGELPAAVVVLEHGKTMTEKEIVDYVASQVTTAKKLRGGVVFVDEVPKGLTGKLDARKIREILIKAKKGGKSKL

A short description of assay [3]: qHTS assay to identify small molecule agonists of the constitutive androstane receptor (CAR) signaling pathway - cell viability counter screen (AID 1224836). Further: nearly all actives have a fitted effect of over 45% in size. Further: potency means the concentration at half of the fitted maximal effect. In short, it runs like this: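 Cell viability multiplexed with the CAR agonist screen: CellTiter-Fluor fluorescence after 23 hr at 37 C. HepG2-CYP2B6-hCAR cells got compounds at 15 concentrations with PK11195 at 0.75 uM final.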

A short description of assay [4]: qHTS assay to identify small molecule antagonists of the constitutive androstane receptor (CAR) signaling pathway - cell viability counter screen (AID 1224837). Further: nearly all actives have a fitted effect of over 45% in size. Further: potency means the concentration at half of the fitted maximal effect. In short, it runs like this:
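Multiplexed cytotoxicity read-out for the CAR antagonist screen: double-stable HepG2-CYP2B6-hCAR cells co-treated with 50 nM CITCO (final) and compound over 15 concentrations, incubated 23 hr, then assessed by CellTiter-Fluor fluorescence.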

Assay [5] concerns the target Nuclear receptor subfamily 1 group I member 3 (Homo sapiens) (UniProt Q14994). As to the kind of experiment: qHTS assay to identify small molecule antagonists of the constitutive androstane receptor (CAR) signaling pathway (AID 1224838). Further: nearly all actives have a fitted effect of over 40% in size. In short, it runs like this:
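Compounds were titrated across 15 concentrations onto HepG2 cells double-stably expressing hCAR and a CYP2B6-2.2kb reporter, together with 50 nM CITCO (final). After 24 h at 37 C, luciferase activity was measured by luminescence.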

Assay [6] is described as follows: qHTS assay to identify small molecule antagonists of the estrogen related receptor signaling pathway with the pleiotropic PPARgamma coactivator (PGC) from Tox21 10K library - cell viability counter screen (AID 1224840; active means well fitted cell-killing curve with a large enough effect in the repeat runs, not every such curve was filed as active; further: nearly all actives have a fitted effect of over 40% in size; further: potency means the concentration at half of the fitted maximal effect). In short, it runs like this: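 Step one, plate 2,000 PGC/ERR cells per well; step two, incubate 6 h at 37 C/5% CO2; step three, pin-transfer compounds; step four, incubate 17.5 h; step five, add CellTiter-Fluor and read fluorescence after 30 min.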

A short description of assay [7]: qHTS assay to identify small molecule antagonists of the estrogen related receptor signaling pathway with the pleiotropic PPARgamma coactivator (PGC) from Tox21 10K library (AID 1224841; call rule not given here; further: actives are mostly falling curves and most rising ones were filed inactive; nearly all actives have a fitted effect of over 50% in size; further: potency means the concentration at half of the fitted maximal effect). In short, it runs like this:
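Antagonism in this quantitative HTS is taken from loss of luciferase signal in PGC/ERR cells. Cells (2,000/well) are treated with compounds in DMSO after a 6 h settling period and read by One-Glo luminescence after 18 h.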

Assay [8] in a line: qHTS assay to identify small molecule agonists of the estrogen related receptor signaling pathway with the pleiotropic PPARgamma coactivator (PGC) from Tox21 10K library (AID 1224842). Further: nearly all actives have a fitted effect of over 15% in size. Put shortly:
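Luminescence from One-Glo (30 min, room temperature) measured after PGC/ERR cells had 18 h at 37 C with pinned compound (23 nL in DMSO). Cells had been seeded at 2,000 per well and pre-incubated 6 h.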

Assay [9] can be described thus: qHTS assay to identify small molecule antagonists of the estrogen related receptor (ERR) signaling pathway from Tox21 library (AID 1224848). Further: nearly all actives have a fitted effect of over 50% in size. Further: potency means the concentration at half of the fitted maximal effect. In short, it runs like this:
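Reading was by luminescence 30 min after ONE-Glo addition. Before that, ERR cells at 2,000 per well had rested 6 h at 37 C/5% CO2 and then received pin-tooled compounds in DMSO for 18 h at 37 C.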

Assay [10] can be described thus: qHTS assay to identify small molecule agonists of the estrogen related receptor (ERR) signaling pathway from Tox21 library (AID 1224849; calls by dose curve; further: nearly all actives have a fitted effect of over 15% in size). The conditions noted are these: ERR reporter cell line, ONE-Glo luciferase, 18 h; at 92.4 µM (top of the series) unless noted. Put shortly: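 Agonist signal is luciferase luminescence from an ERR reporter cell line treated 18 h at 37 C with DMSO-dissolved compounds, read 30 min after ONE-Glo addition at room temperature.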

A short description of assay [11]: qHTS RealTime-Glo MT Cell Viability Assay in HepG2 cells - 24 hour (AID 1224867). Further: nearly all actives have a fitted effect of over 50% in size. Further: potency means the concentration at half of the fitted maximal effect. In short, it runs like this: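 Compound treatment began 5 h after plating HepG2 cells (600/well) with NanoLuc luciferase and prosubstrate. Plates stayed at 37 C for 40 h; luminescence was captured at six time points, 0 h through 40 h.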
Assay [12] in a line: A CellTox Green Cytotoxicity Assay to monitor cytotoxicity in HEK293 cells - 0 hour (AID 1224869). Further: nearly all actives have a fitted effect of over 50% in size. In short, it runs like this: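 Cytotoxicity was tracked continuously in HEK293 cells by a DNA-binding dye excluded from viable cells. Compounds were transferred in DMSO 5 h after seeding; fluorescence was recorded at intervals up to 40 h.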
The nature of assay [13]: qHTS assay to identify small molecule agonists of the hypoxia (HIF-1) signaling pathway - cell viability counter screen (AID 1224844; calls by dose curve; further: nearly all actives have a fitted effect of over 50% in size). Put shortly: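 Tox21 10K compounds were added to HRE-bla ME-180 cells (0.5% dialyzed FBS) and incubated 17 hrs at 37C; ATP-based CellTiter-Glo luminescence then reported cell viability in the same wells.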
Assay [14] can be described thus: qHTS assay to identify small molecule agonists of the hypoxia (HIF-1) signaling pathway (AID 1224846; active means well fitted activation curve with a large enough effect in the signal ratio in the repeat runs, not every such curve was filed as active; the % refers to the signal ratio). Put shortly:
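Steps: seed ME-180 HRE-bla cells (2,000/well, 0.5% dialyzed FBS); incubate 5 hrs at 37C; pin-transfer compounds or DMSO; incubate 17 hrs; add LiveBLAzer B/G substrate CCF4-AM; measure reporter activation by FRET.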

A short description of assay [15]: qHTS RealTime-Glo MT Cell Viability Assay in HEK293 cells - 32 hour (AID 1224868). Further: nearly all actives have a fitted effect of over 50% in size. Further: potency means the concentration at half of the fitted maximal effect. Put shortly:
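Quantitative high-throughput screen of the Tox21 10K library in HEK293: cells and RealTime-Glo reagents plated together, compound added at 5 h, luminescence monitored through 40 h at 37 C.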

The nature of assay [16]: qHTS RealTime-Glo MT Cell Viability Assay in HepG2 cells - 40 hour (AID 1224870). Further: nearly all actives have a fitted effect of over 50% in size. Further: potency means the concentration at half of the fitted maximal effect. In short, it runs like this: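 Real-time viability: cells seeded at 600 per well together with NanoLuc and cell-permeant prosubstrate, compounds added after 5 h incubation. Luminescence tracked at 0, 8, 16, 24, 32 and 40 h of exposure.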
Assay [17] concerns the target Nuclear receptor subfamily 1 group I member 3 (Homo sapiens) (UniProt Q14994). As to the kind of experiment: qHTS assay to identify small molecule agonists of the constitutive androstane receptor (CAR) signaling pathway (AID 1224839). Further: nearly all actives have a fitted effect of over 15% in size. Further: potency means the concentration at half of the fitted maximal effect.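 On activation: HepG2 cells stably carrying human CAR and a CYP2B6 luciferase reporter.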 In short, it runs like this: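 Luminescent ONE-Glo read-out after 24 hr, 37 C exposure of double-stable HepG2-CYP2B6-hCAR reporter cells to a 15-point compound series, in the presence of 0.75 uM PK11195 (final).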

Assay [18] deals with Thyrotropin receptor (Homo sapiens) (UniProt P16473). As to the kind of experiment: qHTS assay to identify small molecule agonists of the thyroid stimulating hormone receptor (TSHR) signaling pathway (AID 1224843; calls by dose curve; further: nearly all actives have a fitted effect of over 45% in size; further: potency means the concentration at half of the fitted maximal effect). Put shortly:
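HEK293 cells stably bearing the thyrotropin receptor were plated at 800 cells/well and challenged with compound (30 min, RT). Accumulated cAMP was quantified via cAMP-d2 competing for cryptate-tagged antibody.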

Assay [19] is described as follows: qHTS assay to identify small molecule agonists of H2AX - cell viability counter screen (AID 1224847; calls by dose curve; further: nearly all actives have a fitted effect of over 30% in size; further: potency means the concentration at half of the fitted maximal effect). In short, it runs like this:
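Counter-screen for viability: CellTiter-Glo ATP luminescence read after 3 h compound treatment (15-point titration, 0.76% DMSO final) of CHO-K1 cells at 37C, with 30 min room-temperature reagent incubation.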

Assay [20] in a line: qHTS assay to identify small molecule agonists of H2AX (AID 1224845; active means well fitted activation curve with a large enough effect in the signal ratio in the repeat runs, not every such curve was filed as active; the % refers to the signal ratio; further: potency means the concentration at half of the fitted maximal effect). In short, it runs like this:
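Phospho-H2AX Ser139 measured by HTRF (ex 320 nm; em 665 and 620 nm) after 24 hr antibody incubation. Compounds, 15 concentrations, 0.76% DMSO, were applied to CHO-K1 cells for 3hr at 37C before lysis.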
On the % scale 0 is the no-effect control and ±100 the full control effect.

Chain of Nuclear receptor subfamily 1 group I member 3 (Homo sapiens) (Q14994 whole entry, looked up): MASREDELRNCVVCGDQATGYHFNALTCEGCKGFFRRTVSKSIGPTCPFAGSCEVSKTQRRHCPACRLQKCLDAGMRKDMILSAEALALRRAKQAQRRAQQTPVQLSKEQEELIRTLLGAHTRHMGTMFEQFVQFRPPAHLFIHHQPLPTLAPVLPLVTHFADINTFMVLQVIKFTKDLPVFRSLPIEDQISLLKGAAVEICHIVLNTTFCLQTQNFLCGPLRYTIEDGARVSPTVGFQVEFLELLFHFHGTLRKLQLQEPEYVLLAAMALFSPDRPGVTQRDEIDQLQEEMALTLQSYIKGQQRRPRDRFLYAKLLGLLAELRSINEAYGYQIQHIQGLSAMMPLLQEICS
Chain of Thyrotropin receptor (Homo sapiens) (P16473 whole entry, looked up): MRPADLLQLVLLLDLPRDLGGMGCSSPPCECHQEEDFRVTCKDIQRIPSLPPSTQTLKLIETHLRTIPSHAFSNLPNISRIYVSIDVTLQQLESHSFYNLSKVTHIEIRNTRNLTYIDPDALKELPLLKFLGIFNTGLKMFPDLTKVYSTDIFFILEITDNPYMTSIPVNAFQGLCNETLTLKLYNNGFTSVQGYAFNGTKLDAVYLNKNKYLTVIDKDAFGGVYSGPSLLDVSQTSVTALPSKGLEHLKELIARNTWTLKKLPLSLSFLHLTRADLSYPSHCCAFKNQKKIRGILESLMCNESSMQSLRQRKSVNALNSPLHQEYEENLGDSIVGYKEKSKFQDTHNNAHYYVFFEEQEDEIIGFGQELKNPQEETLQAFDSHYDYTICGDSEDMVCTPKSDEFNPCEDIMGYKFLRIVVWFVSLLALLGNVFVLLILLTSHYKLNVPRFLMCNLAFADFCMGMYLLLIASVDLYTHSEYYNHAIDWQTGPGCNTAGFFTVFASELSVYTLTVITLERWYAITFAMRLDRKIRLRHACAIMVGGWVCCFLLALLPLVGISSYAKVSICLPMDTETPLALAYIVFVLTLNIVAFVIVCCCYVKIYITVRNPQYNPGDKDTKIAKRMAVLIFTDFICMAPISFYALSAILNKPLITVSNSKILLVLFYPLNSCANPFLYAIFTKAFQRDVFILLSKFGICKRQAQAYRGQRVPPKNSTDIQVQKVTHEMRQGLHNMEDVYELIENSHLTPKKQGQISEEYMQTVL

Consider `ClC(Cl)=C(c1ccc(Cl)cc1)c1ccc(Cl)cc1`, for which the Potency result in assay [1], in assay [2], in assay [3], in assay [4], in assay [5] and in assay [6] was “inactive” throughout. Moreover, the Potency entry in assay [7], in assay [8], in assay [9], in assay [11] and in [12] was “inactive” each time. In addition, the activity change, positive = activation in assay [10] was -26.1% (inactive) and 7.66% (inactive).

As for `CC(=O)c1cc(C(C)(C)C)cc2c1CCC2(C)C`, the Potency entry in assay [1], in [2], in [3], in [4], in assay [5] and in [6] was “inactive” each time. In addition, the Potency entry in assay [7], in assay [8], in assay [13], in [9], in assay [11] and in assay [15] was “inactive” each time. The Potency result in assay [12] and in [16] was “inactive” throughout. In addition, in [14], the result was inactive.

On to `Oc1ccc(C(c2ccc(O)cc2)(C(F)(F)F)C(F)(F)F)cc1`, for which the Potency is 54.2 µM (active) in assay [1]; 4.31 µM (active) and 5.45 µM (active) in assay [17]; 60.8 µM (active) in assay [7]; 30.5 µM (active) in assay [18]; 113 µM (active) in [19]; 54.2 µM (active) and 61.1 µM (active) in assay [9]. Further, the Potency in assay [15] is 43.4 µM (active). For the same compound, the Potency result in assay [2], in assay [3], in assay [4], in assay [8], in [13] and in assay [11] was “inactive” in each case. In addition, the Potency entry in assay [12] and in assay [16] was “inactive” throughout. In addition, the activity change, positive = activation in assay [10] is -65.7% (inactive) and -36.3% (inactive).

With `Clc1ccc(Oc2ccccc2)cc1`, the Potency result in assay [1], in [2], in assay [3], in assay [4], in [5] and in assay [17] was “inactive” in each case. The Potency result in [6], in [11], in [15], in assay [12] and in assay [16] was “inactive” in each case. The compound was called inactive in assay [14].

As to `CCCN(CCC)c1c([N+](=O)[O-])cc(S(N)(=O)=O)cc1[N+](=O)[O-]`, the Potency in assay [1] was 46.2 µM (active); in [3], 65.2 µM (active); in assay [4], 65.2 µM (active); in [17] it was 16.4 µM (active); in assay [6], 36.7 µM (active); in assay [7], 65.2 µM (active). In addition, the Potency in assay [18] was 5.18 µM (active); in assay [20] it was 101 µM (active); in assay [19], 89.8 µM (active); in assay [9], 48.6 µM (active); in assay [11], 43.6 µM (active); in assay [15], 18.5 µM (active). The Potency in assay [16] was 49 µM (active). The Potency entry in assay [2], in assay [8] and in assay [12] was “inactive” throughout. Also, the activity change, positive = activation in assay [10] was -56.8% (inactive).

With `COP(=O)(CCC(=O)NCO)OC`, the Potency entry in assay [1], in assay [2], in [3], in assay [4], in [17] and in assay [6] was “inactive” in each case. For the same compound, the Potency entry in [7], in assay [8], in assay [18], in [13], in assay [19] and in assay [9] was “inactive” each time. Moreover, the Potency result in assay [11], in [15], in [12] and in assay [16] was “inactive” throughout. Moreover, in [14], the compound was classed as inactive. The activity change, positive = activation in [10] was 3.27% (inactive).

As to `CCCCCCCCCCCCCCCC[N+](C)(C)C`, the Potency in [1] was 23.5 µM (active) and 61.1 µM (active) and 18.8 µM (active); in assay [3] it was 54.5 µM (active); in [4], 54.5 µM (active); in [6], “inactive and 61.1 µM (active)”; in assay [19], 54.6 µM (active) and 101 µM (active) and 49.2 µM (active); in [11], “inactive and 49 µM (active) and 23.9 µM (active)”. Besides, the Potency in assay [15] was 9.42 µM (active) and 21.9 µM (active) and 8.49 µM (active); in [16], 24.5 µM (active) and 21.3 µM (active). The Potency entry in [2], in [5], in [17], in [13] and in [20] was “inactive” in each case.
